Reference: the supplement of paper PMC3545927
The list shows a part of the results. The true hit rate is not given.

Molecular target: furin, P09958
Assay: furin cleavage Z-score vs untreated control; higher = more cleavage, active = 3.5 or more, inactive = 1 or less, 8 variable residues between constant flanks
Method in brief: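 Read counts from sequencing released DNA gave abundance for each bead-bound 8-mer peptide–cDNA fusion cut by purified furin over 7.5, 15 or 30 min. The cleavage Z-score compares log counts with furin-free reactions after lowess adjustment and median absolute deviation scaling.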
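Further: purified furin at 1:10 enzyme:substrate in 50 mM HEPES pH 7.5.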

furin, P09958, sequence (P09958 whole entry): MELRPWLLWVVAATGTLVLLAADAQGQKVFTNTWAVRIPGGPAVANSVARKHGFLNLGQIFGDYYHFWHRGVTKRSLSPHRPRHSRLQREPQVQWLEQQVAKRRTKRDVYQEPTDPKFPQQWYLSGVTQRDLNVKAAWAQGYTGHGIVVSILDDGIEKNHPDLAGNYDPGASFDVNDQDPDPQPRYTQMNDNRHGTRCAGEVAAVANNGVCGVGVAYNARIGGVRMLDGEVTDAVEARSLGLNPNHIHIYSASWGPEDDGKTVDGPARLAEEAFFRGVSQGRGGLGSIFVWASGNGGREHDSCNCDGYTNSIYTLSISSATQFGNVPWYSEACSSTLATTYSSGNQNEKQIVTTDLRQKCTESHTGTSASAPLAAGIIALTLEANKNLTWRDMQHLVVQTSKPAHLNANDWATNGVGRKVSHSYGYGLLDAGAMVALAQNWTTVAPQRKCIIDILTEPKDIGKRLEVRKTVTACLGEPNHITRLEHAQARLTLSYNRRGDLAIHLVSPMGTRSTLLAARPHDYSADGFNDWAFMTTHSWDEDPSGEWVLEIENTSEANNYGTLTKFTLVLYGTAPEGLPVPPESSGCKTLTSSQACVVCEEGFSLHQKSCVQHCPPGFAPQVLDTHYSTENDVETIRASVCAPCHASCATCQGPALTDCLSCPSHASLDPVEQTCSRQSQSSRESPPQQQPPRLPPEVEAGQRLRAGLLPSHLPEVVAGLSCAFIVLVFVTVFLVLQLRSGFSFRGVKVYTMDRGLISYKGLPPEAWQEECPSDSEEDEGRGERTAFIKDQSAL

Sequence | furin cleavage Z-score (7.5 min) | furin cleavage Z-score (15 min) | furin cleavage Z-score (30 min)
CAVSSRKSRWAGNASASA [FS-1501] | 3.21 | 3.75 (active) | 5.97 (active)
CAQSSRQPRPAGNASASA [FS-141] | -0.311 (inactive) | -0.656 (inactive) | -0.417 (inactive)
CAQSSRHRRAAGNASASA [FS-851] | 13.1 (active) | 12.7 (active) | 10.3 (active)
CAVSSRHRRAAGNASASA [FS-1106] | 12.3 (active) | 12.4 (active) | 10.3 (active)
CANSKRKSRPAGNASASA [FS-1145] | -2.35 (inactive) | 0.946 (inactive) | -1.84 (inactive)
CAQWQVLPCSAGNASASA [HC496] | -0.675 (inactive) | 0.494 (inactive) | 0.276 (inactive)
CARTGVRTITAGNASASA [HC800] | -0.25 (inactive) | -0.718 (inactive) | -0.285 (inactive)
CARRGPRLGVAGNASASA [HC180] | -0.669 (inactive) | -0.347 (inactive) | -0.923 (inactive)
CAREKRELRQAGNASASA [FS-2657] | 9.73 (active) | 13.3 (active) | 9.26 (active)
CAGRSRDLRGAGNASASA [FS-165] | -0.794 (inactive) | -0.817 (inactive) | -1.52 (inactive)
CAGRSRELRQAGNASASA [FS-166] | 2.87 | 2.42 | 4.09 (active)
CAREKREKIKAGNASASA [FS-2208] | -0.771 (inactive) | -0.626 (inactive) | 0.291 (inactive)
CAADPRTWRSAGNASASA [FS-741] | -0.983 (inactive) | 1.45 | -0.478 (inactive)
CAADPRVRRAAGNASASA [FS-1298] | 10.1 (active) | 8.47 (active) | 8.31 (active)
CAQKKRGGTAAGNASASA [WN2] | -0.625 (inactive) | -0.389 (inactive) | 0.122 (inactive)
CALLQRKKKLAGNASASA [FS-823] | 0.0701 (inactive) | 0.355 (inactive) | -0.31 (inactive)
CAADARVCSCAGNASASA [HC524] | 0.17 (inactive) | -2.96 (inactive) | -3.71 (inactive)
CAENLVILNAAGNASASA [HC535] | -0.56 (inactive) | -1.45 (inactive) | 0.00797 (inactive)
CALIPRVRRAAGNASASA [FS-608] | 9.17 (active) | 10.3 (active) | 8.48 (active)
CALLQRVRRAAGNASASA [FS-1360] | 3.77 (active) | 3.58 (active) | 3.76 (active)
CAVNQRVRRAAGNASASA [FS-735] | 10 (active) | 8.42 (active) | 8.51 (active)
CAAGVQEDAAAGNASASA [HC1534] | 0.273 (inactive) | -0.401 (inactive) | -1.13 (inactive)

Sequence | furin cleavage Z-score (7.5 min) | furin cleavage Z-score (15 min) | furin cleavage Z-score (30 min)
CAEKPCHRPSAGNASASA [HC2334] | -0.309 (inactive) | 0.292 (inactive) | 0.19 (inactive)
CADRMEECSQAGNASASA [HC1813] | 0.635 (inactive) | -0.476 (inactive) | -0.0128 (inactive)
CARSARSAPEAGNASASA [FS-2377] | 7.91 (active) | 9.89 (active) | 6.92 (active)
CARSIKSVPEAGNASASA [FS-1927] | 0.273 (inactive) | -0.944 (inactive) | 0.475 (inactive)
CARWNRFAMIAGNASASA [FS-2200] | 0.704 (inactive) | -0.675 (inactive) | -0.478 (inactive)
CARWPRSDPEAGNASASA [FS-1807] | 2.83 | 2.73 | 4.21 (active)
CARTWRSVPEAGNASASA [FS-2528] | 0.349 (inactive) | 0.625 (inactive) | 1.35
CARSARSVARAGNASASA [FS-3075] | 5.33 (active) | 7.5 (active) | 6.53 (active)
CASTWCSAHLAGNASASA [HC2508] | 0.983 (inactive) | 0.815 (inactive) | 0.802 (inactive)
CAMILMTHFFAGNASASA [HC1582] | -0.371 (inactive) | -0.697 (inactive) | -2.29 (inactive)
CAHCTTPCSGAGNASASA [HC1955] | -1.08 (inactive) | -1.68 (inactive) | 0.655 (inactive)
CAEQVVCCSMAGNASASA [HC2142] | -0.416 (inactive) | -0.852 (inactive) | 2.1
CAEPPEAKRGAGNASASA [FS-1117] | 0.349 (inactive) | -1.82 (inactive) | -0.871 (inactive)
CARQKKLAEKAGNASASA [FS-2585] | 0.116 (inactive) | -2.1 (inactive) | 0.509 (inactive)
CAKVKREAEKAGNASASA [FS-1674] | 5.11 (active) | 4.39 (active) | 5.05 (active)
CAKCDELAAKAGNASASA [HC860] | 1.37 | 1.03 | -0.237 (inactive)
CAPEKRAKRGAGNASASA [FS-1044] | 10.2 (active) | 9.94 (active) | 7.39 (active)
CAKVKREKRGAGNASASA [FS-454] | 11.2 (active) | 10.5 (active) | 9.94 (active)
CAGHQREKRGAGNASASA [FS-428] | 11.3 (active) | 13.2 (active) | 10.6 (active)
CASVSREDRGAGNASASA [FS-1491] | -0.464 (inactive) | -0.739 (inactive) | -0.69 (inactive)
CAPEKRSVFAAGNASASA [FS-2874] | -0.508 (inactive) | -0.764 (inactive) | -1.36 (inactive)
CAPKPCGIVPAGNASASA [HC406] | 0.0213 (inactive) | 0.68 (inactive) | 1.33
